The assay concerns MDA-MB-468 breast. Nature of the assay: NCI-60 one-dose screen, 48 h (100 = growth as untreated, 0 = no growth, -100 = all killed). The note with it: 10 µM unless noted.

We go through 82 molecules from PubChem BioAssay (NCI).

Values joined by “and” are separate entries in the source; they are usually repeats but may differ in a detail not shown here. Identical values can stand only once. About 83,000 compounds went through this panel and 20% of them were active in at least one assay; those are over-represented in the sample as a whole.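 Results are percent growth after 48 hours of single-concentration exposure. 100 means growth as in untreated cells, lower positive values show inhibition; negative values down to -100 show cell death.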 Unmarked numbers belong to inactive results. Active and inactive are the calls of the source. How the source made its calls: active means growth percent below 10; inactive means the rest.

As to `CCN(CC)CCCC(C)Nc1nc(-c2ccc(OC)cc2)nc2cc(Cl)ccc12` (configuration not stated), the growth was 34.8%.
Under `N#Cc1nc(-c2ccccc2)oc1N1CCC(CO)C1` (configuration not stated) stands 92.5%; under `Cc1ccc(-c2cc3nc(C(Cl)Cl)nc(-c4cccnc4)n3n2)cc1`, -61.5% (active).
Regarding `CNC(=O)c1cc(Oc2ccc(NC(=O)Nc3ccc(Cl)c(SC)c3)c(F)c2)ccn1`, the growth was 13.6%.
Under `CCN1C(=O)N(CC)C2C1NN=c1s/c(=C\c3ccccc3F)c(=O)n12` (configuration not stated) stands 10.9%; under `CCOC(=O)C1=C(C)N=C2Sc3cccc(OC)c3N2[C@H]1c1ccccn1`, 108%; under `CCC1CCc2nc3sc(C(=O)Nc4ccccc4F)c(N)c3cc2C1` (configuration not stated), 25%.
The figure for `COC(=O)[C@H]1CCCN1C(=O)[C@H]1CCCN1C(=O)[C@H](Cc1c[nH]c2ccccc12)NC(=S)Nc1cc(C(F)(F)F)cc(C(F)(F)F)c1` is 61%; for `CC(C)=CCC[C@](C)(O)[C@H]1CC[C@]2(C)[C@@H]1CC[C@@H]1[C@@]3(C)CC/C(=N/O)C(C)(C)[C@@H]3CC[C@]12C` it is -26.3% [100 µM] (active).
The figure for `c1ccc(-c2ccc3c(c2)C2(CCNCC2)CN3)cc1` is 106%.
In the case of `C/C(=C\c1ccc(OCC(=O)O)c(Cl)c1Cl)[N+](=O)[O-]`, the growth is 119%.
Regarding `C/C=C(/C)n1cnc2c(Nc3ccccn3)nc(Cl)nc21`, the growth is 93%.
As to `CC(C)(O)c1cncc(-c2ccc3ncnc(N4CCc5cc(F)c(Cl)cc54)c3c2)c1`, the growth is -36% (active).
As to `O=C(Nc1ccc([N+](=O)[O-])cc1)c1cc2ccccc2cc1O`, the growth was -8.75% (active).
The figure for `CCCCCCCC/C=C\CCCCCCCCOc1ccc(CC(=O)NCC[N+]2(C)CCCC2)cc1` is 33.5%; for `COc1cccc(-n2cc(-c3nc(Cl)c4ccccc4n3)nn2)c1` it is 117%; for `Oc1ccccc1/C=N/N=C/c1c(O)ccc2ccccc12` it is 83.4%.
As to `OCc1n(Cc2ccc3ccccc3c2)cc[n+]1Cc1ccc2ccccc2c1`, the growth was -29% (active).
Under `COC(=O)c1[nH]nc2c1C1(C(=O)N(C)c3ccccc31)C(C#N)=C(N)O2` (configuration not stated) stands 97.5%; under `CS(=O)(=O)c1nccc(-c2c(-c3ccc(F)c(OCCc4ccccc4)c3)nc3sccn23)n1`, -83.4% (active).
For the molecule `Fc1ccccc1-c1nc(-c2nc3cc(Cl)c(Cl)cc3[nH]2)c2ccccn12`, the growth was 63.1%.
For the molecule `COc1ccc(C(C)=C(c2ccc(OCCN(C)C)cc2)c2ccc(OCCN(C)C)cc2)cc1`, the growth was -76.9% (active).
Under `CCOC(=O)c1[nH]cc2c1CCc1sc(Nc3ccccn3)nc1-2` stands 46.9%.
`O=C1N=C(N2CCOCC2)S/C1=C\c1cn(-c2ccccc2)nc1-c1ccccc1`: the growth was 83.3%.
Under `COc1ccc(NC(=O)c2sc3nc(C)c(C(=O)/C=C/c4cccc(OC)c4)cc3c2N)cc1` stands 27.9%; under `COc1cccc(-c2cc(-c3cccc(Cl)c3)c(C#N)c(=O)[nH]2)c1`, 70.1%.
Under `Cc1ccc(-c2nc(N3CCN(C(=O)c4ccc(OC(F)(F)F)cc4)CC3)c3ccccc3n2)cc1` stands 93.8%.
In the case of `Nc1ccc(Sc2ccc3c4c2cccc4c(=O)n2c4ccccc4nc32)cc1`, the growth was 43.5%.
The figure for `CN(Cc1cnc2nc(N)nc(N)c2n1)c1ccc(C(=O)NC(CCC(=O)O)C(=O)O)cc1Br` (configuration not stated) is 42.4%.
Under `COC(=O)C1C(O)C(C)C(O)C(C)C=C(C)C2=C3C(=C(C)C(=O)c4c(O)c(c(C)c(OC(C)=O)c43)NC(=O)C(C)=C/C=C\C(C)C(O)C(C)C1O)OCO2` (configuration not stated) stands 106%.
Under `Cc1cn(C)cn1` stands 112%.
`COc1ccc(-c2csc(NC(=O)CN3CCN(CCO)CC3)n2)cc1NS(=O)(=O)c1cccc2c(N(C)C)cccc12`: the growth is 55.6%.
Under `CC(C)(C)c1cc(Cl)c(O)c(CNCCO)c1` stands 96.1%; under `CC(=O)Oc1ccc(C(c2ccc(OC(C)=O)cc2)c2ccccn2)cc1`, 17.3%; under `O=C(/C(=C/c1cccc([N+](=O)[O-])c1)c1ccccc1)c1ccccc1`, 38.2%.
Under `CC(C)[C@H](CO)Nc1nc(Nc2ccc(C(=O)NCCNS(=O)(=O)c3cccc4c(N(C)C)cccc34)c(Cl)c2)c2ncn(C(C)C)c2n1` stands -14.1% (active).
The figure for `CC[C@]1(O)CC2CN(CCc3c([nH]c4ccccc34)[C@@](C(=O)OC)(c3cc4c(cc3OC)N(C)[C@H]3[C@@](O)(C(=O)OC)[C@H](OC(C)=O)[C@]5(CC)C=CCN6CC[C@]43[C@@H]65)C2)C1` (some centres not stated) is 16.1%; for `COc1cccc(-c2nc3sccn3c2-c2ccnc(NCCCNS(=O)(=O)c3ccccc3)n2)c1` it is 52%.
With `CNC(=O)c1c(NC(=O)c2ccc(C(C)(C)C)cc2)sc2c1CCC(=O)C2`, the growth was 3.25% (active).
The figure for `N#C/C(=C\c1ccc([N+](=O)[O-])s1)c1nc2cc(Cl)ccc2s1` is 93.7%; for `CCSC1=CC(=O)c2ccccc2C1=O` it is -88.1% (active).
In the case of `C=C1CC[C@@H]2[C@](C)(COC(C)=O)[C@H](OC(C)=O)CC[C@@]2(C)[C@@H]1C/C=C1/C(=O)OC[C@H]1OC(C)=O`, the growth was 7.98% (active).
As to `CCCCCCCCCCCCOB(OCCCCCCCCCCCC)OCCCCCCCCCCCC`, the growth was 99.2%.
For `CC(C)C[C@H](NC(=O)Cn1ccc2ccccc2c1=O)B(O)O`, the growth was 0.399% (active).
As for `N#Cc1c2ccccc2c2n1-c1ccccc1OC(c1ccccc1)C2=O` (configuration not stated), the growth was 65.7%.
As for `CC12O[C@H](C[C@@H](OC(=O)c3ccccc3)[C@H]1O)n1c3ccccc3c3c4c(c5c6ccccc6n2c5c31)C(=O)NC4=O`, the growth was 81.1%.
The figure for `CC(=O)N/C(=C1/OC(C(O)C(O)C(O)CO)CN1C)[P+](c1ccccc1)(c1ccccc1)c1ccccc1` (configuration not stated) is 106%; for `CC(=O)c1cccc(NS(=O)(=O)c2ccc(C)cc2)c1` it is 77.3%; for `Nc1nc(N)c2c(n1)NC(c1cccc(Nc3ccnc4cc(C(F)(F)F)ccc34)c1)CC(c1ccc(F)cc1)=N2` (configuration not stated) it is 18%.
Under `O=C1CC(c2ccc(Cl)cc2)c2ncn(-c3cccc(Cl)c3)c2N1` (configuration not stated) stands 41.3%; under `Clc1ccc2c(NC3CCC(N4CCOCC4)CC3)ccnc2c1` (configuration not stated), 9.58% (active); under `Cc1cc(N2CCCCC2)nc(N2CCN(CC(=O)Nc3ccc4c(ccn4Cc4ccccc4)c3)CC2)n1`, 37.6%.
The figure for `Nc1n[nH]c2ccc([C@@H]3Nc4ccc5[nH]ncc5c4[C@H]4[C@H]5CCC(C5)[C@H]43)cc12` is 28.1%; for `COc1cc(OC)c(C(=O)/C=C/c2cc3c(cc2OCc2ccccc2)OC(C)(C)CC3)cc1CC=C(C)C` it is 26.2%; for `CCO/C=C1\SC(=S)N(c2cccc(C)c2)C1=O` it is 102%.
Turning to `CCCCOc1cc(C(=O)NCCN(CC)CC)c2ccccc2n1`, the growth is 81.3% and 94.3%.
Under `O=[N+]([O-])c1ccccc1N=Nc1ccc(O)cc1O` stands 118%.
Under `C=C1C(=O)O[C@H]2[C@H]1CC/C(CNC(=O)Cc1c[nH]c3ccccc13)=C\CC[C@@]1(C)O[C@@H]21` stands -79.9% (active); under `Oc1ccccc1/C=N\NC(=S)Nc1ccc(F)cc1`, 2.61% (active).
With `CC1(C)CC([P+](c2ccccc2)(c2ccccc2)c2ccccc2)=NN1`, the growth is -12.9% (active).
The figure for `Cc1c(Cc2ccccc2)c(=O)oc2c(C)c(OCc3n[nH]c(=S)o3)ccc12` is 77.7%; for `CCN(CC)C12CCCCC1(C)C(C#N)(C#N)C(C#N)=C(N)O2` (configuration not stated) it is 93.5%; for `CCOC(=O)c1cn2ncnc(Oc3ccc(NC(=O)NC4CC4)c(Cl)c3)c2c1C` it is 90.1%.
The figure for `Cc1cc(C)c(CCc2cc(C)c(C)cc2C)cc1C` is 109%; for `Cc1ccccc1NC(=O)N/C(N)=N/c1nc(-c2cccc([N+](=O)[O-])c2)cs1` it is 6.27% (active); for `S=c1ccnc[nH]1` it is 122%.
Under `CCCc1cc(CCC)n2nc(N)nc2n1` stands 95.8%; under `COc1ccc2c(c1)C1(C(=O)N2)C(C#N)=C(c2ccccc2)Nc2c1c(-c1ccccc1)nn2-c1ccccc1` (configuration not stated), 76.5%.
For `COc1cccc(O)c1O`, the growth is 86.7%.
Consider `CN1CCN(c2ccc3c(c2)nc(NNC(=O)c2ccncn2)c2cccn23)CC1`, for which the growth was 19.7%.
Regarding `CC(=O)Oc1cc(C(=O)O)cc(OC(C)=O)c1OC(C)=O`, the growth is 98.6% and 108%.
Under `Cc1ccc(CNc2ccc(Cl)cc2NCc2ccc(C)c(O)c2)cc1O` stands 32.5%.
As for `COc1cc(/C=C2\CN(S(=O)(=O)c3ccccc3)C/C(=C\c3cc(CN4CCCCC4)c(O)c(OC)c3)C2=O)cc(CN2CCCCC2)c1O`, the growth was 53.2%.
Regarding `CCCCCCCCCCCCSC1=CC(=O)C=CC1=O`, the growth is 82.8%.
As to `Cc1cn(-c2cc(C(=O)Nc3cccc(C#Cc4cccc5[nH]nc(N)c45)c3)cc(C(F)(F)F)c2)cn1`, the growth was 69.6%.
The figure for `NC(N)=Nc1ccc(Oc2cccc(Oc3ccc(Cl)c(C(F)(F)F)c3)c2)cn1` is -79.3% (active); for `COc1ccccc1Nc1nnc(COc2ccc(CNC(=O)CCCC/C=C/C(C)C)cc2OC)o1` it is 99.7%; for `NC(=O)C(O)(c1ccccc1)c1ccccc1` it is 95.1%.
`Cc1c(C(=O)NO)sc2ncnc(Nc3ccc(NC(=S)Nc4ccccc4)cc3)c12`: the growth was 104%.
Take `Cc1ccc2nc(-c3ccc(C(=O)NNC(=S)Nc4ccccc4)cc3)[nH]c2c1`: the growth is 98.6%.
Turning to `C[C@]12CCc3c(ccc4cc(O)ccc34)[C@@H]1C[C@H](O)[C@@H]2O`, the growth was 100%.
The figure for `CC(=O)N[C@@H](CNC(=O)c1cc(NC(=O)c2cc(NC(=O)c3cc(NC(=O)c4nccn4C)cn3C)cn2C)cn1C)CC(=O)Nc1cn(C)c(C(=O)Nc2cc(C(=O)Nc3cc(C(=O)Nc4cc(C(=O)NCCCN(C)CCCNC(=O)c5cccc(C(=O)O)c5)n(C)c4)n(C)c3)n(C)c2)n1` is 71.5%.
